# “And” between values parts separate entries of the source, which are not always exact repeats. Equal values may be shown once. Results filed as inconclusive are left out. The source made the active and inactive calls. Calls follow the shape of the dose curve; as a rule, active = well fitted inhibition curve with a large enough effect; inconclusive = small, poorly fitted or top-dose-only effect; inactive = flat fitted curve, though single readings scatter.
# Assay: Primary qHTS for inhibitors of nuclear receptor binding SET domain protein 2 (NSD2) in an isogenic RCH-ACV NSD2 p.E1099K mutant (9B) (AID 1645876); also: nearly all actives have a fitted effect of over 70% in size
# Conditions: RCH-ACV (leukaemia line) NSD2 E1099K (9B) viability, CellTiter-Glo, 72 h; series mostly up to 44.9 µM; activity change, negative = viability loss: at the top concentration
# % is scaled to controls: 0 for no effect and ±100 for the full control effect; potency is read from the fitted curve at half-maximal effect.
Compound,outcome,"activity change, negative = viability loss",Potency
O=C1OCc2cc3cccc(O[C@@H]4O[C@H](CO)[C@@H](O)[C@H](O)[C@H]4O)c3c(O)c21,inactive,,
CC1CCC2C(C)(C)[C@@H](O)CC[C@]2(C)C12Cc1c(O)cc3c(c1O2)CN(C(CCC(=O)O)C(=O)O)C3=O (some centres not stated),,-4.94% [at 17.3 µM] (inactive),
Nc1nccn2c(C3CCC(C(=O)O)CC3)nc(-c3cc4cccc(Cl)c4[nH]3)c12 (configuration not stated),,,1.29 µM (active) and 3.72 µM (active)
C=CC/C=C\C/C=C\CCCCCCCc1cccc(O)c1C(=O)O,,-9.85% (inactive),
O=C(c1ccc2nccnc2c1)N1CCCCC1,,-0.87% (inactive),
Cc1cn(C2C=CC(CO)O2)c(=O)[nH]c1=O (configuration not stated),,-21% (inactive),
CC1CC2OC3(OC2C(C)(C)O)C1C1(C)CCC24CC25CCC(O[C@@H]2OC[C@@H](O)[C@H](O)[C@H]2O)C(C)(C)C5CC=C4C1(C)C3O (some centres not stated),,-1.92% [at 17.3 µM] (inactive),
C[C@H](C/C=C/C(C)(C)O)[C@H]1CC[C@@]2(C)[C@@H]3[C@@H](O[C@@H]4O[C@H](CO)[C@@H](O)[C@H](O)[C@H]4O)C=C4C(CC[C@H](O)C4(C)C)[C@]3(C=O)CC[C@]12C (some centres not stated),,-12.7% [at 17.3 µM] (inactive),
CCN(CC)c1ccc2c(O)c(C=Nc3ccc(CC(=O)O)c(-c4c5c(nc6ccccc46)CCC(C(=O)NN)C5)c3)c(=O)oc2c1 (configuration not stated),,,2.9 µM (active)
CC(C)=CCC[C@](C)(O[C@@H]1O[C@H](CO)[C@@H](O)[C@H](O)[C@H]1O)[C@H]1CC[C@]2(C)[C@@H]1[C@H](O)CC1[C@@]3(C)CC[C@H](O)C(C)(C)C3[C@@H](O[C@@H]3O[C@H](CO)[C@@H](O)[C@H](O)[C@H]3O)C[C@]12C (some centres not stated),,-4.08% [at 17.3 µM] (inactive),
CC(=O)c1ccc2c(c1)C(O)C(C(C)(C)O)O2 (configuration not stated),,-10.5% (inactive),
CCN(CC)CCN(Cc1ccc(-c2ccc(C(F)(F)F)cc2)cc1)C(=O)Cn1c(SCc2ccc(F)cc2)nc(=O)c2c1CCC2,,,2.9 µM (active)

# — PubChem BioAssay (NCATS)
